Experimental data published in PubChem BioAssay.
The list shows a part of the results. Active and inactive are the calls of the source.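 How the source made its calls, unless noted: active means inhibition above the mean plus 3 SD of solvent-only control wells, limit set per screening run (cut at about 16% in these data); inactive means the rest.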

Columns and labels:
[1] = blockers of IL-6 STAT3 signaling – U3A cells, luciferase, luminescence, confirmation (AID 1265;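 active means inhibition above the hit cutoff computed for the primary STAT3 screen, cut at about 44% in these data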;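 further: 0% = IL-6 plus DMSO and 100% = IL-6 plus nifuroxazide control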); settings: IL-6 STAT3 luciferase reporter, at 5.7 µM, stronger effect = higher value, cell line lacks STAT1
[2] = inhibition of TNF-alpha-driven NF-kB transcription – cell-based, HEK293T, luciferase, TNF-alpha stimulus, counter-screen for STAT3 inhibitor project, confirmation (AID 1308;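 active means inhibition above the mean of solvent-only control wells plus 3 SD, cutoff set per campaign, cut at about 13% in these data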;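 further: 0% = TNF-alpha with DMSO and 100% = TNF-alpha with MG high control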); settings: HEK293T NF-kB luciferase reporter, TNF-alpha induced; at 5.7 µM; stronger effect = higher value
[3] = inhibition of STAT1-driven transcription – cell-based, NIH 3T3, luciferase luminescence, IFN-gamma, counter-screen for STAT3 inhibitor project, confirmation (AID 1317); settings: NIH 3T3 STAT1-luciferase reporter, IFN-gamma induced, at 5.7 µM, stronger effect = higher value;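 further: 0% = DMSO with IFN-gamma and 100% = nifuroxazide control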
[4] = biological target: Oxysterols receptor LXR-beta (Homo sapiens) (UniProt P55055); assay: nonspecific reporter activation via LXR – cell-based, luminescence, HEK293, H. contortus campaign, counter-screen for hcDAF-12 agonist project, confirmation (AID 743027;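 active means mean percent activation of the reporter above a cutoff set as the average over tested compounds plus their standard deviation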); settings: HEK293 Gal4-LXR tk-luc reporter, 24 h, at 6.8 µM, stronger effect = higher value, normalized: DMSO 0%, positive control 100%
Oxysterols receptor LXR-beta (Homo sapiens), sequence (P55055 whole entry, looked up, the tested form may be a part): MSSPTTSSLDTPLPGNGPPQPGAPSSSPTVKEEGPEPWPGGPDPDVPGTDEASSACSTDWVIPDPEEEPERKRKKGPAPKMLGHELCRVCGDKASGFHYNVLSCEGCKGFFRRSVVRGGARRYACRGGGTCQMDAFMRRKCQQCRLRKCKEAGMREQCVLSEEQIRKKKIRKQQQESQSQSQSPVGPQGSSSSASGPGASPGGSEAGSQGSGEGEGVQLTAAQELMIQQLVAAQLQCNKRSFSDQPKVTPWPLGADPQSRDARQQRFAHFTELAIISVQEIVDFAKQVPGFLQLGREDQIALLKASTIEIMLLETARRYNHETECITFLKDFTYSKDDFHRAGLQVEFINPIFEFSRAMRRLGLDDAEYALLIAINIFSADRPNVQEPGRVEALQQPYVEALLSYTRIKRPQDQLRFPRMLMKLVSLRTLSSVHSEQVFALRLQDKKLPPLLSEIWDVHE

[5] = system: Nuclear hormone receptor DAF-12 (Haemonchus contortus); assay: hcDAF-12 luciferase reporter activation, retest – cell-based, luminescence, HEK293, lit1-tk-luc, triplicate, confirmation (AID 743032;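 active means mean activation across triplicate tests above the threshold derived from the earlier primary screen, cut at about 5.5% in these data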;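 further: 0% = DMSO only wells and 100% = 3 µM Δ7-dafachronic acid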); settings: HEK293 hcDAF-12 lit1-tk-luc reporter, at 6.8 µM, stronger effect = higher value, % of Δ7-dafachronic acid response
[6] = biological target: Photoreceptor-specific nuclear receptor (Homo sapiens) (UniProt Q9Y5X4); assay: retest of NR2E3-NCOR disrupting agonists – cell-based, luminescence, CHO-S two-hybrid, confirmation (AID 624378;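 active means average inhibition above a cutoff equal to the mean inhibition of all tested compounds plus one SD, cut at about 70% in these data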;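 further: 0% = DMSO in NR2E3 cells and 100% = DMSO in cells lacking NR2E3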); settings: CHO-S mammalian two-hybrid NR2E3-NCOR, luciferase luminescence; at 3.98 µM; stronger effect = higher value
Photoreceptor-specific nuclear receptor (Homo sapiens), sequence (Q9Y5X4 whole entry, looked up): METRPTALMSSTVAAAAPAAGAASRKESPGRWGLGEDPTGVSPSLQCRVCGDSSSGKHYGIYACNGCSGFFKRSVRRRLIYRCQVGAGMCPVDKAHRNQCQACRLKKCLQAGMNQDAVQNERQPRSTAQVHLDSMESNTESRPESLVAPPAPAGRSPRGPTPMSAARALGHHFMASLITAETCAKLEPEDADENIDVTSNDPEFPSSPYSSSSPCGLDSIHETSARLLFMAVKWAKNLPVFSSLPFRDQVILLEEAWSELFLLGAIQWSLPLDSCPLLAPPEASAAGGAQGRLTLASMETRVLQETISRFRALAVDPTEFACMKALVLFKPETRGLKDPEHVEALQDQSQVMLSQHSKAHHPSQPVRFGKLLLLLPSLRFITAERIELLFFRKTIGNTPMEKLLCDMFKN

[7] = nonselective effects on VP16 transactivation – cell-based, luminescence, CHO-S, high throughput, counter-screen for NR2E3 agonist project, confirmation (AID 624379;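 active means mean inhibition above a cutoff equal to the average over all tested compounds plus one standard deviation, cut at about 70% in these data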;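 further: 0% = DMSO with VP16-transfected cells and 100% = DMSO with cells lacking VP16; higher means less reporter light so more repression of VP16 activity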); settings: CHO-S GAL4-VP16 luciferase reporter, at 3.98 µM, stronger effect = higher value
[8] = VP16-driven transactivation reporter suppression – cell-based, luminescence, HEK293, counter-screen for COUP-TFII antagonist project (AID 687007; in the data active means inhibition above about 13%); settings: HEK293 Gal4-VP16 luciferase reporter, at 8.5 µM, stronger effect = higher value
[9] = biological target: COUP transcription factor 2 (Homo sapiens) (UniProt P24468); assay: retest of COUP-TFII reporter suppressors – cell-based, luciferase reporter, HEK293, triplicate, confirmation (AID 687008;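 active means mean inhibition over three repeats above a set limit taken from the earlier primary screen, cut at about 38% in these data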;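 further: 100% = cells given the luciferase reporter alone without the COUP-TF2 vector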); settings: HEK293 NGFI-A luciferase reporter, luminescence; at 8.5 µM; stronger effect = higher value
COUP transcription factor 2 (Homo sapiens), sequence (P24468 whole entry, looked up): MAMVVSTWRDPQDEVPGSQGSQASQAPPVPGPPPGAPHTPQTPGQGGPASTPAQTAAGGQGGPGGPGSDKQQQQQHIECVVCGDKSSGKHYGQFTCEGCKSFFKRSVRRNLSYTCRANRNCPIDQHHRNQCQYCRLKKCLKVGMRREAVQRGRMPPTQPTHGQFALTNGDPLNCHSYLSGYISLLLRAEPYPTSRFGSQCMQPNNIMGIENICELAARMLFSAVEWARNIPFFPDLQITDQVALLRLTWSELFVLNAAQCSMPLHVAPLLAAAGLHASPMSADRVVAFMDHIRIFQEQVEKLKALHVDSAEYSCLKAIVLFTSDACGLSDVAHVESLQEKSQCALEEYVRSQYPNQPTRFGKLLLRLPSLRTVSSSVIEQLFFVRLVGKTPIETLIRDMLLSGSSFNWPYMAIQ

[10] = biological target: Galanin receptor type 2 (Homo sapiens) (UniProt O43603); assay: blockers of human galanin receptor 2 – cell-based, confirmation (AID 866; in the data active means inhibition above about 27%;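 further: cells stimulated with galanin at about its EC80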); settings: GALR2-expressing cells, antagonist mode, at 4 µM, stronger effect = higher value
Galanin receptor type 2 (Homo sapiens), sequence (O43603 whole entry, looked up): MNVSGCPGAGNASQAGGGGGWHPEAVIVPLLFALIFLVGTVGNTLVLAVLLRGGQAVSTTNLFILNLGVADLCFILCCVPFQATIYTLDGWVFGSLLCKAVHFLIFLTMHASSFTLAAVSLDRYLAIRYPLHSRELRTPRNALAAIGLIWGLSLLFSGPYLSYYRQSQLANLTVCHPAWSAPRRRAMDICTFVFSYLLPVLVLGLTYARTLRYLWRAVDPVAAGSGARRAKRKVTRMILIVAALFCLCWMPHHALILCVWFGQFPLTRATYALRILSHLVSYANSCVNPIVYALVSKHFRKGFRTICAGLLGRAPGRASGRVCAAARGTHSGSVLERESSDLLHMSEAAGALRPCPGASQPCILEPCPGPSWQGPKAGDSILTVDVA

[11] = nonspecific BLA reporter inhibition – CHO NFAT-bla cells, FRET readout, counter-screen for GALR2 antagonist project, confirmation (AID 867;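 active means inhibition above the mean inhibition across tested compounds plus 3 SD, cut at about 27% in these data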;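 further: 0% = 500 nM thapsigargin stimulated wells and 100% = unstimulated BSA only wells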); settings: beta-lactamase FRET, thapsigargin-stimulated, at 4.2 µM, stronger effect = higher value
[12] = biological target: Serine protease HTRA1 (Homo sapiens) (UniProt Q92743); assay: confirming inhibition of human HTRA1 – biochemical, fluorescence polarization, confirmation (AID 540248;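 active means mean inhibition over three repeats above a set limit taken from the earlier primary screen, cut at about 37% in these data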;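 further: 0% = HTRA1 with DMSO and 100% = wells lacking HTRA1; inhibitors block probe binding so polarization drops and inhibition rises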); settings: recombinant HTRA1, FP-rhodamine activity-based probe, at 5.96 µM, stronger effect = higher value
[13] = biological target: Peroxisome proliferator-activated receptor gamma (Homo sapiens) (UniProt P37231); assay: retested PPARg-SRC-2 recruitment enhancers – biochemical, HTS, confirmation (AID 1297; in the data active means activation above about 22%;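 further: 0% = vehicle alone and 100% = reference agonist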); settings: biochemical SRC-2 recruitment by PPARgamma; at 8 µM; stronger effect = higher value
Peroxisome proliferator-activated receptor gamma (Homo sapiens), sequence (P37231 whole entry, looked up): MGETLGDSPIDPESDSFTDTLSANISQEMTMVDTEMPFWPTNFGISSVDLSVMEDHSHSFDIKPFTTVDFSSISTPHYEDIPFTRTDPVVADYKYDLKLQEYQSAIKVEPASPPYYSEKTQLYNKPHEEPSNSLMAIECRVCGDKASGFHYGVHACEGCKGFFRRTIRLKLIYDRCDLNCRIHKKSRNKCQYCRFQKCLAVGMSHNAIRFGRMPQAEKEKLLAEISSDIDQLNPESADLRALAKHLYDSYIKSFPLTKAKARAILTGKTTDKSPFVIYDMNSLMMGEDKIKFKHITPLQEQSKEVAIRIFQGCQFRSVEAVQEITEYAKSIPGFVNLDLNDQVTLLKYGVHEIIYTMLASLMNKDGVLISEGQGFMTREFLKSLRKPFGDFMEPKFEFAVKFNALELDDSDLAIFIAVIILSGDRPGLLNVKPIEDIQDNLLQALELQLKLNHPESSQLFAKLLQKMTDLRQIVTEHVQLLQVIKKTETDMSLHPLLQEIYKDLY

[14] = biological target: Peroxisome proliferator-activated receptor gamma (Homo sapiens) (UniProt P37231); assay: retest of SRC-1 recruitment enhancers for PPARgamma – biochemical, confirmation (AID 1300; in the data active means activation above about 20%;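 further: 0% = vehicle wells and 100% = reference agonist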); settings: PPARgamma–SRC-1 coactivator recruitment biochemical assay; at 8 µM; stronger effect = higher value
[15] = biological target: Peroxisome proliferator-activated receptor gamma (Homo sapiens) + Nuclear receptor coactivator 3 (Homo sapiens) (UniProt P37231+Q9Y6Q9); assay: agonists promoting SRC-3 binding to PPARgamma – biochemical, confirmation (AID 1301; in the data active means activation above about 24%;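 further: 0% = vehicle wells and 100% = reference agonist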); settings: biochemical PPARgamma-SRC-3 coactivator recruitment, agonist mode; at 8 µM; stronger effect = higher value
Peroxisome proliferator-activated receptor gamma (Homo sapiens) + Nuclear receptor coactivator 3 (Homo sapiens), sequence (P37231 whole entry, looked up, the tested form may be a part): as the sequence (P37231 whole entry, looked up) above
Peroxisome proliferator-activated receptor gamma (Homo sapiens) + Nuclear receptor coactivator 3 (Homo sapiens), sequence (Q9Y6Q9 whole entry, looked up, the tested form may be a part): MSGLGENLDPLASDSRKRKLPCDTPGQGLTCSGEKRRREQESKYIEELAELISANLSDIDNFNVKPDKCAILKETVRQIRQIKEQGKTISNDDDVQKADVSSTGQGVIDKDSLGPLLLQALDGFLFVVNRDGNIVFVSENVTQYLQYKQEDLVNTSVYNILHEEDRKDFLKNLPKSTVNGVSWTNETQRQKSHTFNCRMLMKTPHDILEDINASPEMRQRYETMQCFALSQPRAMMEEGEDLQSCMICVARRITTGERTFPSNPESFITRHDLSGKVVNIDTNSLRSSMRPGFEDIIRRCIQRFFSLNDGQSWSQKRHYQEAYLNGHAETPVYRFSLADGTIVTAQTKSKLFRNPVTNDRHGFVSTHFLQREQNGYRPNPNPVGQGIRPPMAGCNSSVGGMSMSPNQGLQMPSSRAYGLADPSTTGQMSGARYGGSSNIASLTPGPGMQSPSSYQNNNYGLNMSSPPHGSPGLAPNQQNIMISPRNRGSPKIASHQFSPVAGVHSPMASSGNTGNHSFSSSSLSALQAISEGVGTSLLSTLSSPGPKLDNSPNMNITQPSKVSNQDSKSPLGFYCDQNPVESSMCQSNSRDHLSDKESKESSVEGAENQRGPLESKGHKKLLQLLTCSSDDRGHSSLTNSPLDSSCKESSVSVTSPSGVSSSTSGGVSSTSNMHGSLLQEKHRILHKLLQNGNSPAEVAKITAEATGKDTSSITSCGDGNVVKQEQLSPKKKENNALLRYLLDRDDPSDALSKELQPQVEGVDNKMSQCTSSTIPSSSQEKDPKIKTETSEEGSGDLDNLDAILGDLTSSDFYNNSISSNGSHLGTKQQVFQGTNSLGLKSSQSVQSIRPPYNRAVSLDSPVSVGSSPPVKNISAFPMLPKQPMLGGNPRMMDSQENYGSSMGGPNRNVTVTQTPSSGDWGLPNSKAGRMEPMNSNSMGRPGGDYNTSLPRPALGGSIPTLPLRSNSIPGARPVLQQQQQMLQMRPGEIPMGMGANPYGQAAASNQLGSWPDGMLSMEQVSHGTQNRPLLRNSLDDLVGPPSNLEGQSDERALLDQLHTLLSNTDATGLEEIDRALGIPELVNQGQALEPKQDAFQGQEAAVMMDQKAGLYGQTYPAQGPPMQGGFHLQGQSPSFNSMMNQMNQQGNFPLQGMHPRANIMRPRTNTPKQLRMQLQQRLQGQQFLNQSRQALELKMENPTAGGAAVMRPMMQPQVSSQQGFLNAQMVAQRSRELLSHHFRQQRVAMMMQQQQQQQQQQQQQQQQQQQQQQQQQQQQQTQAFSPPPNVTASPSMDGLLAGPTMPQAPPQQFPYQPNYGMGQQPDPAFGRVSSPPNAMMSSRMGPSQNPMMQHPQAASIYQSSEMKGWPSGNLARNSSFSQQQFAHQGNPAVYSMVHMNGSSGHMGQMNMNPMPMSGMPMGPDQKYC

[16] = system: DAF-12 nuclear receptor (Heterodera glycines), GAL4-LBD fusion; assay: hgDAF-12 GAL4 fusion reporter activation, retest – cell-based, luminescence, HEK293, GAL4-LBD fusion, confirmation (AID 743050;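 active means mean activation over triplicate wells above the hit cutoff derived from the earlier primary screen, cut at about 11% in these data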;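 further: 0% = DMSO low control and 100% = 2 mM sodium butyrate high control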); settings: HEK293 GAL4-hgDAF12 luciferase reporter, agonist mode; at 6.8 µM; stronger effect = higher value; percent of butyrate response
[17] = biological target: Oxysterols receptor LXR-beta (Homo sapiens) (UniProt P55055); assay: nonspecific reporter activation via LXR – cell-based, luminescence, HEK293, H. glycines campaign, counter-screen for hgDAF-12 agonist project, confirmation (AID 743051;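 active means mean activation of the triplicate above a set limit carried over from the primary screen, none filed active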); settings: HEK293 Gal4-LXR luciferase reporter, 24 h; at 6.8 µM; stronger effect = higher value

Cc1csc(SCC(=O)Nc2sccc2C#N)n1
inactive: inhibition [1] 7.4% | inhibition [2] -23.8% | inhibition [3] -80.2% | activation [4] 1.59%
active: activation [5] 10.3%

COc1ccc(S(=O)(=O)Nc2ccc3oc(C)c(C(C)=O)c3c2)cc1
active: inhibition [2] 13.4% | inhibition [3] 20.4% | inhibition [6] 93% | inhibition [7] 79.4%
inactive: inhibition [1] 32.3% | inhibition [8] 1.7% | inhibition [9] 20.7%

c1ccc2[nH]c(-c3nc4ccccc4[nH]3)nc2c1
active: inhibition [12] 58.4%
inactive: inhibition [10] 21.3% | inhibition [11] 8.39% | inhibition [1] 5.87% | inhibition [2] -30% | inhibition [3] -97.2% | activation [4] 1.09% | activation [5] 4.57%

Cc1nc2ccccc2cc1OCc1ccc(F)cc1
active: inhibition [1] 61.5% | inhibition [6] 82.5% | inhibition [9] 38%
inactive: inhibition [2] 6.3% | inhibition [3] 5.63% | inhibition [7] 70.5% | inhibition [8] -26.8%

COc1cccc(-c2nc3cc(C)ccc3o2)c1
inactive: inhibition [1] 1.5% | inhibition [2] -23.8% | inhibition [3] -109% | activation [4] 2.33%
active: activation [5] 16.7%

N=C(N)SCc1cccc2ccccc12
active: inhibition [3] 19.2%
inactive: inhibition [1] 31.7% | inhibition [2] 4.87% | inhibition [8] 6.09% | inhibition [9] 20.6%

COc1ccc(/C(O)=C2/C(=O)C(=O)N(c3nc(C)c(C)s3)C2c2ccco2)cc1 (stereo not drawn)
active: activation [13] 21.9%
inactive: activation [14] 17.5% | activation [15] 16.1%

Cc1ccc(F)cc1NC(=O)Cc1nn(C)c(=O)c2ccccc12
active: inhibition [10] 33.5% | inhibition [1] 51.9% | inhibition [2] 16.1% | inhibition [3] 21.2% | inhibition [9] 48.1%
inactive: inhibition [11] 12.4% | inhibition [6] 65.1% | inhibition [7] 61.5% | inhibition [8] 9%

O=C(Nc1cccc(S(=O)(=O)Nc2ccc(Cl)cc2)c1)c1ccc2c(c1)OCCO2
active: inhibition [1] 55.6% | inhibition [2] 15.4% | inhibition [3] 17.7% | inhibition [9] 42.2%
inactive: inhibition [8] -4.16%

O=c1c2c(nc3cc(-c4cccc(Cl)c4)[nH]n13)CCCC2
inactive: inhibition [1] 21.9% | inhibition [2] -3.1% | inhibition [3] -108% | activation [4] 1.76% | activation [17] 1.15%
active: activation [5] 9.19% | activation [16] 13.8%

CCc1ccc2oc(-c3ccc(N)cc3)nc2c1
active: inhibition [2] 13.1% | activation [5] 10.2% | activation [16] 18.3%
inactive: inhibition [1] 36.1% | inhibition [3] -84.8% | activation [4] 1.54% | activation [17] 1.35%
